Hits are enriched below; roughly 2.8% of the tested compounds scored in any of these assays.
PAFAH1B3 inh = inhibitors of human PAFAH1B3; actives 0.28% (n = 340,000); recombinant PAFAH1B3, FP-rhodamine probe, fluorescence polarization; AID 492972; inhibition, % at 3.39 µM; Q15102;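 active means inhibition above the screen-wide average of all tested compounds plus 3 SD, cut at about 25% in these data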;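 further: 0% = enzyme with DMSO only and 100% = wells lacking PAFAH1B3 protein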
PAFAH2 inh = inhibitors of human PAFAH2 | Q99487 | recombinant PAFAH2, FP-rhodamine activity probe, fluorescence polarization | inhibition, % at 3.39 µM | actives 0.99% (n = 340,000);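 active means inhibition above the mean over all tested compounds plus 3 SD, cut at about 30% in these data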;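 further: inhibitors block probe labeling of enzyme so polarization drops; 0% = enzyme with DMSO and 100% = wells lacking PAFAH2 protein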
Fam108B counter = counter-screen for RBBP9 inhibitors: inhibitors of mouse Fam108B | AID 1947 | actives 0.33% (n = 300,000) | recombinant Fam108B, FP-Rh probe fluorescence polarization | inhibition, % at 9.51 µM;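 active means inhibition above the screen mean inhibition plus 3 SD, computed separately per campaign, cut at about 18% in these data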;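 further: inhibitors lower polarization as less probe binds the enzyme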
pPAFAH FP inh = pPAFAH (human) enzyme inhibition. Q13093. actives 1.5% (n = 330,000). AID 463082. inhibition, % at 3.39 µM. recombinant pPAFAH, FP-rhodamine probe fluorescence polarization;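 active means inhibition above the mean inhibition across the screen plus 3 SD, cut at about 25% in these data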;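 further: inhibitors block binding of the rhodamine activity-based probe so polarization drops; 0% = enzyme with DMSO and 100% = wells lacking pPAFAH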
PAFAH1B2 inh = blocks human PAF acetylhydrolase 1b catalytic subunit 2 | P68402 | recombinant PAFAH1B2, FP-rhodamine activity probe, fluorescence polarization | inhibition, % at 3.39 µM | actives 1.2% (n = 340,000);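 active means inhibition above the mean of all tested compounds plus 3 SD, cut at about 24% in these data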;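 further: 0% = enzyme with DMSO and 100% = wells lacking PAFAH1B2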
Target sequence (P68402 whole entry, looked up): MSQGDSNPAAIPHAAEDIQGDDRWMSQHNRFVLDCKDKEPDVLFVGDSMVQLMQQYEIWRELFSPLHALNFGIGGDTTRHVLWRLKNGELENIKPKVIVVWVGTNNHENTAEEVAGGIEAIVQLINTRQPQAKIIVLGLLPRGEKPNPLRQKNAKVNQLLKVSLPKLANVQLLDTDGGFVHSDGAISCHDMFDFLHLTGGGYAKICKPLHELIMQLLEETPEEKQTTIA
PME-1 primary = PME-1 (human) inhibition; AID 2130; actives 0.53% (n = 320,000); Q9Y570; recombinant PME-1, FP-Rh probe fluorescence polarization; inhibition, % at 5.9 µM;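 active means inhibition above the campaign mean of all compounds plus 3 SD, cut at about 26% in these data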;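 further: competitive labeling of PME-1 active site by serine hydrolase directed probe; 0% = PME-1 with DMSO and 100% = wells lacking PME-1 enzyme; inhibitors block probe labeling so polarization falls and inhibition rises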
Target sequence (Q9Y570 whole entry, looked up): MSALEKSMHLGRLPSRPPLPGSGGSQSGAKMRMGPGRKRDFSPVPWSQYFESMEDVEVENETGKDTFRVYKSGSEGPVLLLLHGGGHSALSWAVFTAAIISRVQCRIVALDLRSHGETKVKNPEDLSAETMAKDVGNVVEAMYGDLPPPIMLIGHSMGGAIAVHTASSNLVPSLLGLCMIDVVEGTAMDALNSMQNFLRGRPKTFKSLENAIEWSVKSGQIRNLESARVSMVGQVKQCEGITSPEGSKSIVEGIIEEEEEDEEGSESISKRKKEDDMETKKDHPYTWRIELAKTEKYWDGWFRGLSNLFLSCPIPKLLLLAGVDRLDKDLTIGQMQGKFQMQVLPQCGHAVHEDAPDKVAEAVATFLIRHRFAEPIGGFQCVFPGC
Fam108b confirm = confirmation of mouse Fam108b serine hydrolase inhibitors | shares compounds with Fam108B counter | recombinant Fam108b, FP-Rh probe fluorescence polarization | inhibition, % at 9.51 µM | actives 44% (n = 930) | AID 1978;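 active means inhibition above a limit from the primary screen, the mean over all compounds plus 3 SD, cut at about 19% in these data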;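 further: 0% = median of active Fam108b wells and 100% = catalytically dead S170A mutant; inhibitors free the probe so polarization falls as inhibition rises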
Fam108b inh = inhibits mouse Fam108b in gel-based ABPP. shares compounds with Fam108B counter. recombinant Fam108b, fluorophosphonate probe. inhibition, % at 20 µM. actives 44% (n = 260); in the data active means inhibition above about 40%
Active calls of the source: *; · = no result given.

SMILES	PAFAH1B3 inh	PAFAH2 inh	Fam108B counter	pPAFAH FP inh	PAFAH1B2 inh	PME-1 primary	Fam108b confirm	others
N#CC1=C2N=C(N)c3ccccc3N2C2=C(C(=O)CCC2)C1c1ccc(Cl)cc1 (configuration not stated)	-3.0	16.6	4.2	10.1	1.9	17.1	·
O=C1C2C3C=CC(C3)C2C(=O)N1CNc1ccc(O)cc1 (configuration not stated)	·	·	32.9*	22.6	·	44.5*	12.0
COc1ccc2ccccc2c1/C=N/N1C(=O)CSC1=S	-0.5	9.7	-2.6	16.6	2.6	-0.1	·
CCN(CC)c1ccc(C2Nc3cccc4cccc(c34)N2)cc1	12.8	12.9	9.2	0.2	6.5	10.3	·
COc1cccc(N(CC(=O)NCCSc2ccccn2)S(=O)(=O)c2ccccc2)c1	5.4	-9.8	-1.5	-1.0	0.9	-10.5	·
CC(C)Oc1ccc(CCC(=O)N/N=C/c2ccc3c(c2)OCO3)cc1	10.1	6.2	25.5*	23.8	1.2	41.4*	0.1
COCCC1CCCCN1Cc1cn(-c2ccccc2)nc1-c1ccc2c(c1)OCO2 (configuration not stated)	-5.8	-3.3	0.5	1.9	1.9	-4.5	·
COCCCN1C(=O)c2ccc(C(=O)OCC(=O)N3CCN(c4ccccc4)CC3)cc2C1=O	3.8	-1.3	3.1	9.6	7.0	-9.0	·
Nc1cccc2nc3ccccc3cc12	-1.3	5.0	-2.8	-2.5	0.3	-32.3	·
CCCOc1ccc(C2Nc3cccc4cccc(c34)N2)cc1	12.9	-13.2	25.5*	7.8	5.7	49.4*	15.0
O=[N+]([O-])c1ccc(O)c(/C=N\N=C2c3ccccc3-c3ccccc32)c1	16.6	23.8	21.2*	21.3	5.9	12.8	6.5
COc1ccc(Oc2nc(-c3cccnc3)nc3ccccc23)cc1	0.9	-8.8	-4.6	-2.1	-1.0	-10.7	·
COCCN(C(=O)c1ccc(C#N)cc1)c1c(N)n(Cc2ccccc2)c(=O)[nH]c1=O	1.9	4.9	·	1.7	5.8	-1.3	·
O=c1oc(-c2ccccc2F)nc2scc(-c3ccccc3)c12	·	·	55.4*	-1.1	·	-11.9	54.4*	Fam108b inh=80.0*
CCCCn1c(=O)nc2n(-c3ccc(OC)cc3)c3ccccc3cc-2c1=O	0.8	5.5	42.4*	1.7	1.8	-1.5	1.2
Cc1ccc(S(=O)(=O)/N=C2\C=C(NS(=O)(=O)c3ccccc3)C(=O)c3ccccc32)c(C)c1	-10.1	19.5	·	·	1.0	·	·
COC(=O)c1ccc(COc2ccc(/C=C(\C#N)c3nc4ccccc4[nH]3)cc2OC)o1	-19.2	-19.9	18.6*	-4.4	-6.4	-29.5	-15.8
COc1ccc(NC(=O)O/N=C/c2ccc(N(C)C)cc2)cc1	4.2	-5.2	-0.3	7.1	3.7	9.1	·
C/C(=N\OCC(=O)Nc1c(C)cc(C)cc1C)c1ccc2c(c1)OCCO2	-2.7	9.0	0.8	5.8	0.7	2.0	·
O=C(Nc1ccc(N2CCCC2)cc1)c1cc2ccccc2o1	6.3	-4.1	-1.7	-16.7	2.9	-2.3	·
O=C(COc1ccc(Cl)cc1)N(Cc1ccc(F)cc1)C1CCS(=O)(=O)C1 (configuration not stated)	7.5	3.0	6.7	-0.1	5.9	3.3	·
CCCCCCCCCCCCCCCC[n+]1ccc(C=NO)cc1	·	·	·	·	·	·	·	Fam108b inh=75.0*
Cc1nc2scc(-c3ccccc3)c2c(=O)o1	8.7	-3.7	33.8*	7.0	-3.9	-1.8	61.2*	Fam108b inh=85.0*
Nc1nc2ccccc2n1/N=C/c1ccc(Br)cc1	8.1	6.0	28.6*	15.5	-3.7	10.8	34.7*
Oc1[nH]c2ccccc2c1N=Nc1ccccc1Cl	9.4	-4.1	·	·	1.7	·	·
SMILES	PAFAH1B3 inh	PAFAH2 inh	Fam108B counter	pPAFAH FP inh	PAFAH1B2 inh	PME-1 primary	Fam108b confirm	others
COc1ccc(Nc2sc(C(=O)Nc3cccc(Cl)c3)c(N)c2C(=O)Nc2ccccc2OC)cc1	·	·	51.1*	3.3	·	30.0*	5.8
CCOc1ccc2nc(N3C(=O)/C(=C/c4ccccc4)NC3=S)sc2c1	15.8	10.6	19.8*	1.9	5.8	22.7	12.4
COc1ccc2nc(N3C(=O)/C(=C/c4ccccc4)NC3=S)sc2c1	-2.7	17.9	19.7*	18.1	23.1	57.6*	22.4*
CCOc1ccccc1OCC(=O)Nc1cc(C)on1	5.7	2.1	·	5.0	2.8	·	·
COc1cc2cc(C(=O)N/N=C/c3ccccc3Cl)[nH]c2cc1OC	9.2	9.0	32.3*	18.8	6.8	-2.6	29.9*
C=CCN1C(=O)/C(=C/c2ccc(OC(C)=O)c(OCC)c2[N+](=O)[O-])SC1=S	-4.0	1.3	·	·	-1.8	·	·
Cc1ccc(OCCC(=O)OCC(=O)Nc2ccc(N3CCOCC3)cc2)cc1	8.4	3.4	-0.1	19.8	9.1	-4.4	·
CC(C)(C)c1cc(NC(=O)COC(=O)c2nccnc2N)n(-c2ccccc2)n1	6.6	1.4	-2.0	0.4	-0.1	6.2	·
CC1=NN(c2ccc(Cl)cc2)C(=O)C1C(c1cccc(O)c1)c1c(C)[nH]n(-c2ccc(Cl)cc2)c1=O (configuration not stated)	16.0	19.8	31.0*	-3.4	6.5	16.7	17.0
CCOC(=O)Cc1csc(NC(=O)c2cccnc2)n1	8.5	5.9	0.5	3.5	-1.8	0.4	·
S=c1nn[nH]c2ccccc12	10.1	-4.0	·	·	7.2	·	·
O=C(CCc1ccc(O)c(O)c1)N/N=C/c1ccc2c(c1)OCO2	7.1	9.1	1.3	21.4	2.4	-5.3	·
NC(=O)Nc1ccccc1C(=O)N1CCC(O)(c2ccc(Cl)cc2)CC1	3.1	-3.8	43.1*	0.9	4.3	5.6	1.3
Cc1cc(=O)oc2c(CN3CCCCC3)c(O)c(Cl)cc12	3.4	-0.9	-2.0	5.7	1.6	0.5	·
N[C@H](CSCc1ccccc1)C(=O)Nc1ccc([N+](=O)[O-])cc1	-1.5	-7.3	29.5*	-2.2	7.5	26.3*	-5.3
O=C(Cc1cccs1)N1CCN(S(=O)(=O)c2ccc(Cl)c(C(F)(F)F)c2)CC1	3.1	-2.7	·	5.8	4.2	0.9	·
Cc1cc(NC(=O)COC(=O)[C@H](Cc2ccccc2)NC(=O)c2ccco2)no1	8.8	2.8	·	·	1.5	·	·
CC(=O)N1N=C(c2ccc(Cl)cc2)CC1c1ccco1 (configuration not stated)	8.8	9.2	2.2	-3.7	2.5	-1.7	·

Assay outcomes as filed in PubChem BioAssay.
